# Structures can show the parent of a compound that is named as a salt.
# Tested on: RIVA
# Experiment: growth inhibition by drug plus 177Lu-lilotomab satetraxetan (1 - RLU/untreated control) (fraction); higher = stronger inhibition
# Details: 10 nM; time (day): 4; 177Lu-lilotomab satetraxetan 0.5 ug/ml
# How it was run: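 RIVA or U-2932 cells were left untreated or pretreated for 18 h with a radiolabelled anti-CD37 antibody conjugate (~600 MBq/mg) at 0.5 µg/ml for RIVA or 1 µg/ml for U-2932. The cells were then washed and seeded at 3,000 cells/well on plates pre-printed with the Selleck Cambridge Cancer Compound library, dosed at 10/100 nM for RIVA and 10/1,000 nM for U-2932. From day 3, RealTime-Glo luminescence was read daily after 1 h at 37°C. Growth inhibition was taken as one minus RLU over the mean of the untreated no-drug wells, of which there were 48 per plate.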
row,Structure (SMILES),growth inhibition by drug plus 177Lu-lilotomab satetraxetan
1,COc1ccc(S(=O)(=O)Nc2cccnc2Nc2ccc(O)cc2)cc1,0.511
2,C[C@]12CCC(=O)C=C1CC[C@@H]1[C@@H]2[C@@H](O)C[C@@]2(C)[C@H]1CC[C@]2(O)C(=O)CO [Hydrocortisone (Cortisol)],0.578
3,COc1cc(OC2CCN(C)CC2)ccc1Nc1ncc2c(n1)n(C1CCCC1)c(=O)n2C,0.578
4,Nc1nc(F)nc2c1ncn2[C@@H]1O[C@H](CO)[C@@H](O)[C@@H]1O [Fludarabine (Fludara)],0.58
5,Nc1nc(Nc2ccc(S(N)(=O)=O)cc2)nn1C(=O)c1c(F)cccc1F,0.516
6,Nc1ncn([C@@H]2O[C@H](CO)[C@@H](O)[C@H]2O)c(=O)n1 [Azacitidine (Vidaza)],0.483
7,COc1cc2nccc(Oc3ccc(NC(=O)NC4CC4)c(Cl)c3)c2cc1C(N)=O [E7080 (Lenvatinib)],0.478
8,Nc1ccn([C@@H]2O[C@H](CO)[C@@H](O)[C@@H]2O)c(=O)n1 [Cytarabine],0.601
9,Nc1cccc2c1C(=O)N(C1CCC(=O)NC1=O)C2=O (stereo not drawn) [Pomalidomide],0.529
10,CN(C)c1nc(N(C)C)nc(N(C)C)n1 [Altretamine (Hexalen)],0.469
11,Cc1[nH]c(/C=C2\C(=O)Nc3ccc(S(=O)(=O)N(C)c4cccc(Cl)c4)cc32)c(C)c1C(=O)N1CCN(C)CC1,0.536
12,O=C(O[C@@H]1Cc2c(O)cc(O)cc2O[C@@H]1c1cc(O)c(O)c(O)c1)c1cc(O)c(O)c(O)c1 [(-)-Epigallocatechin gallate],0.532
13,CCc1c2c(nc3ccc(OC(=O)N4CCC(N5CCCCC5)CC4)cc13)-c1cc3c(c(=O)n1C2)COC(=O)[C@]3(O)CC [Irinotecan HCl Trihydrate (Campto)],0.422
14,S=C(NCc1ccc2c(c1)OCO2)N1CCN(c2ncnc3c2oc2ccccc23)CC1 [Amuvatinib (MP-470)],0.668
15,COc1ccc2c3n(c(=NC(=O)c4cccnc4)nc2c1OC)CCN3,0.534
16,C#Cc1cccc(Nc2ncnc3cc(OCCOC)c(OCCOC)cc23)c1 [Erlotinib HCl],0.534
17,Cc1ccc(-c2cc(C(F)(F)F)nn2-c2ccc(S(N)(=O)=O)cc2)cc1 [Celecoxib],0.477
18,N#CC[C@H](C1CCCC1)n1cc(-c2ncnc3[nH]ccc23)cn1,0.445
19,CCc1cncnc1N1CCN(Cc2nc3ccc(C(F)(F)F)cc3[nH]2)CC1,0.583

row,Structure (SMILES),growth inhibition by drug plus 177Lu-lilotomab satetraxetan
1,CCN(CC)C(=S)SSC(=S)N(CC)CC [Disulfiram (Antabuse)],0.529
2,CC(C)[C@H](C(=O)Nc1ccc(C(=O)NO)cc1)c1ccccc1,0.584
3,CC(=O)O[C@]1(C(C)=O)CC[C@H]2[C@@H]3C=C(C)C4=CC(=O)CC[C@]4(C)[C@H]3CC[C@@]21C [Megestrol Acetate],0.529
4,COc1cc2ncnc(Nc3cccc(Br)c3)c2cc1OC,0.458
5,N#Cc1ccc(C(c2ccc(C#N)cc2)n2cncn2)cc1 [Letrozole],0.498
6,CC(=O)c1c(C)c2cnc(Nc3ccc(N4CCNCC4)cn3)nc2n(C2CCCC2)c1=O,0.527
7,COc1cccc2c1C(=O)c1c(O)c3c(c(O)c1C2=O)C[C@@](O)(C(=O)CO)C[C@@H]3O[C@H]1C[C@H](N)[C@H](O)[C@H](C)O1 [Doxorubicin (Adriamycin)],0.879
8,CC(C)(C)c1[nH]cnc1/C=c1\[nH]c(=O)/c(=C/c2ccccc2)[nH]c1=O [NPI-2358 (Plinabulin)],0.546
9,COc1cc(Nc2ncc3c(n2)-c2ccc(Cl)cc2C(c2c(F)cccc2OC)=NC3)ccc1C(=O)O [MLN8237 (Alisertib)],0.551
10,O=c1[nH]cc(F)c(=O)[nH]1 [Adrucil (Fluorouracil)],0.521
11,CC(C)c1ccc(Cn2ccc3c4c(N)nc(NC5CC5)nc4ccc32)cc1,0.702
12,CC/C(=C(\c1ccccc1)c1ccc(OCCN(C)C)cc1)c1ccccc1 [Tamoxifen Citrate (Nolvadex)],0.651
13,Cn1cc(C2=C(c3ccc(Cl)cc3Cl)C(=O)NC2=O)c2ccccc21,0.533
14,c1ccc(-c2nn3c(c2-c2ccnc4cc(OCCN5CCOCC5)ccc24)CCC3)nc1,0.581
15,O=C(NCCS(=O)(=O)c1ccc(C(F)(F)F)cn1)c1ccc(Cl)cc1,0.553
16,Cc1ccc(S(=O)(=O)C=CC#N)cc1,0.5
17,CCC1=C[C@@H]2CN(C1)Cc1c([nH]c3ccccc13)[C@@](C(=O)OC)(c1cc3c(cc1OC)N(C)[C@H]1[C@@](O)(C(=O)OC)[C@H](OC(C)=O)[C@]4(CC)C=CCN5CC[C@]31[C@@H]54)C2 [Vinorelbine (Navelbine)],0.949
18,Cc1cc(Nc2cc(N3CCN(C)CC3)nc(/C=C/c3ccccc3)n2)n[nH]1,0.485
19,CN(N=O)C(=O)N[C@@H](C=O)[C@@H](O)[C@H](O)[C@H](O)CO [Streptozotocin (Zanosar)],0.504

# From the supplement of paper PMC6897291
